From PubChem BioAssay (Tox21) come the findings set out here.

Test [1] in a line: qHTS assay to identify small molecule antagonists of the thyroid receptor (TR) signaling pathway - cell viability counter screen (AID 743064). Also: nearly all actives have a fitted effect of over 50% in size. Also: potency is read from the fitted curve at half-maximal effect. The method in brief: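 Rat GH3 pituitary tumor cells stably expressing two TR response elements driving luciferase were plated, rested 4 h, then dosed with library compounds and T3 (1 nM final). After 23.5 h at 37 °C, CellTiter-Fluor was added for 30 min and fluorescence recorded.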
(qHTS replaces the single test concentration by a dilution series.)

Test [2] can be described thus: qHTS assay to identify small molecule antagonists of the thyroid receptor (TR) signaling pathway (AID 743065). Also: nearly all actives have a fitted effect of over 55% in size. Also: potency is read from the fitted curve at half-maximal effect. The method in brief: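 GH3.TRE-Luc rat pituitary cells (two TREs driving luciferase) were dosed with compound, then stimulated with 1 nM T3 (final) for 23.5 h at 37 C. ONE-Glo luminescence was the read-out, with CellTiter-Fluor fluorescence as the cytotoxicity counter-screen.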

The target in test [3] is Estrogen receptor (Homo sapiens) (UniProt P03372). Kind of test: qHTS assay to identify small molecule antagonists of the estrogen receptor alpha (ER-alpha) signaling pathway (AID 743069; active = well fitted curve in the direction sought with a large enough effect in the signal ratio in the repeat runs, not every such curve was filed as active; the % refers to the signal ratio). In short, it runs like this:
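HEK293 ER-alpha-UAS-bla GripTite cells, held overnight in 2% charcoal-stripped FBS, 5,000 cells/well, preincubated 4 h, then compound plus 17beta-estradiol for 18 h at 37C. Beta-lactamase read by LiveBLAzer B/G FRET substrate, 2 h at room temperature.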

Test [4] can be described thus: qHTS assay to identify small molecule antagonists of the estrogen receptor alpha (ER-alpha) signaling pathway - cell viability counter screen (AID 743074; calls by dose curve;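 also: HEK293 cells carrying ER-alpha-UAS-bla reporter stimulated with 17beta-estradiol; nearly all actives have a fitted effect of over 45% in size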; also: potency is read from the fitted curve at half-maximal effect).
The target in test [5] is Estrogen receptor (Homo sapiens) (UniProt P03372). Briefly: qHTS assay to identify small molecule agonists of the estrogen receptor alpha (ER-alpha) signaling pathway (AID 743075; calls by dose curve).
Test [6] has the same target. Kind of test: qHTS assay to identify small molecule agonists of the estrogen receptor alpha (ER-alpha) signaling pathway using the BG1 cell line (AID 743079). Also: nearly all actives have a fitted effect of over 20% in size.
A short description of test [7]: qHTS assay to identify small molecule antagonists of the estrogen receptor alpha (ER-alpha) signaling pathway using the BG1 cell line (AID 743080; calls by dose curve;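 also: BG1 cells stimulated with 17beta-estradiol alongside compound; nearly all actives have a fitted effect of over 25% in size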; also: potency is read from the fitted curve at half-maximal effect). The method in brief: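 Endogenous full-length ER-alpha in BG1-Luc-4E2 cells drives a stably integrated 4×ERE luciferase gene; compounds were tested against 17beta-estradiol over 21.5 h, with luminescence and multiplexed viability fluorescence recorded.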

Test [8] in a line: qHTS assay to identify small molecule antagonists of the estrogen receptor alpha (ER-alpha) signaling pathway using the BG1 cell line - cell viability counter screen (AID 743081).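 Also: compound given together with 17beta-estradiol as the ER stimulus; series mostly up to about 70 µM; nearly all actives have a fitted effect of over 45% in size.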
The target of a further test is Aromatase (Homo sapiens) (UniProt P11511). Kind of test: qHTS assay to identify aromatase inhibitors (AID 743083). Also: nearly all actives have a fitted effect of over 55% in size. Also: potency is read from the fitted curve at half-maximal effect.
Test [9] can be described thus: qHTS assay to identify aromatase inhibitors - cell viability counter screen (AID 743084).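 Also: cells stimulated with testosterone during compound exposure; nearly all actives have a fitted effect of over 55% in size.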 Also: potency is read from the fitted curve at half-maximal effect.
Test [10] addresses Aryl hydrocarbon receptor (Homo sapiens) (UniProt P35869). Briefly: qHTS assay to identify small molecule that activate the aryl hydrocarbon receptor (AhR) signaling pathway (AID 743085).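 Also: HG2L7.5c1 human HepG2 liver cells with stably integrated DRE-driven firefly reporter; series mostly up to about 70 µM; nearly all actives have a fitted effect of over 15% in size.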 In short, it runs like this: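 Compounds were tested in HepG2 hepatocellular carcinoma cells harbouring a stably integrated luciferase gene under control of 20 DREs. Increased reporter signal after 24 h treatment at 37C was taken as AhR activation.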

The nature of test [11]: qHTS assay to identify small molecule that activate the aryl hydrocarbon receptor (AhR) signaling pathway - cell viability counter screen (AID 743086). Also: nearly all actives have a fitted effect of over 45% in size. Also: potency is read from the fitted curve at half-maximal effect. The method in brief:
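HepG2-AhR-luc (HG2L7.5c1) cells, 4000/well, treated 24 h at 37 C with compound; viability measured as CellTiter-Fluor fluorescence after 30 min in the same wells as the luciferase read.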

Test [12] addresses Peroxisome proliferator-activated receptor gamma (Homo sapiens) (UniProt P37231). Kind of test: qHTS assay to identify small molecule agonists of the peroxisome proliferator-activated receptor gamma (PPARg) signaling pathway (AID 743094; active = well fitted activation curve with a large enough effect in the signal ratio in the repeat runs, not every such curve was filed as active; the % refers to the signal ratio). In short, it runs like this: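 GeneBLAzer PPARg UAS-bla HEK293H cells carrying a stably integrated beta-lactamase reporter were pre-incubated 5 h at 37C, then exposed to compounds in DMSO for 17 h at 37C; LiveBLAzer B/G FRET substrate was added for 1 h at room temperature and fluorescence read.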

Test [13] shares this target. Kind of test: qHTS assay to identify small molecule antagonists of the peroxisome proliferator-activated receptor gamma (PPARg) signaling pathway (AID 743191; calls by dose curve; also: series mostly up to about 63 µM; nearly all actives have a fitted effect of over 30% in size). In short, it runs like this:
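GeneBLAzer PPARg UAS-bla HEK293H cells, 5 h post-plating, exposed to compounds 17 h at 37C. LiveBLAzer B/G FRET substrate added for 1 h at room temperature; beta-lactamase reporter read by fluorescence intensity.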

A short description of test [14]: qHTS assay to identify small molecule antagonists of the peroxisome proliferator-activated receptor gamma (PPARg) signaling pathway - cell viability counter screen (AID 743194). Also: nearly all actives have a fitted effect of over 55% in size. Also: potency is read from the fitted curve at half-maximal effect. In short, it runs like this:
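Cytotoxicity counter screen in PPARg-bla HEK293H cells, same wells as reporter assay. Compounds plus 50 nM rosiglitazone (final) for 17 h at 37 C, then viability read by CellTiter-Glo luminescence.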

Test [15] in a line: qHTS assay for small molecule activators of the heat shock response signaling pathway - cell viability counter screen (AID 743209). Also: nearly all actives have a fitted effect of over 50% in size. Also: potency is read from the fitted curve at half-maximal effect. The method in brief: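 CellSensor HSE-bla HeLa cells, plated overnight at 37 C/5% CO2, were exposed to compounds in DMSO for 5 h at 37 C. Viability was then read in the same wells by CellTiter-Glo luminescence after 30 min at room temperature.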

Test [16] in a line: qHTS assay for small molecule activators of the heat shock response signaling pathway (AID 743210; active = well fitted activation curve with a large enough effect in the signal ratio in the repeat runs, with a control signal flat, not every such curve was filed as active; the % refers to the signal ratio; also: series mostly up to about 63 µM). The method in brief:
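HSE-bla HeLa cells (beta-lactamase reporter under heat shock response elements), plated overnight, then exposed to compounds 5 h at 37 C; LiveBLAzer B/G FRET substrate added, 2.5 h at room temperature, fluorescence intensity read.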

The nature of test [17]: qHTS assay for small molecule agonists of the antioxidant response element (ARE) signaling pathway - cell viability counter screen (AID 743203; calls by dose curve; also: nearly all actives have a fitted effect of over 55% in size; also: potency is read from the fitted curve at half-maximal effect). In short, it runs like this: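 CellSensor ARE-bla HepG2 cells, 2,000 per well, rested 5 hrs at 37C/5% CO2, then exposed to compound in DMSO for 16 hrs; viability read as CellTiter-Glo luminescence after 30 min at room temperature, in the reporter wells.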

In test [18] the test system is thyroid hormone receptor (rat, GH3 cells). Briefly: qHTS assay to identify small molecule agonists of the thyroid receptor (TR) signaling pathway (AID 743066; calls by dose curve).
A short description of test [19]: qHTS assay for small molecule agonists of the antioxidant response element (ARE) signaling pathway (AID 743202; active = well fitted activation curve with a large enough effect in the signal ratio in the repeat runs, not every such curve was filed as active; the % refers to the signal ratio). In short, it runs like this: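 ARE-bla HepG2 cells (beta-lactamase reporter under the antioxidant response element), plated 5 hours, then exposed to compounds 16 hours at 37 C. LiveBLAzer B/G FRET substrate added for 2 hours at room temperature; fluorescence intensity read.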

The structures appear in SMILES notation. Several values for one entry are separate records, joined by “and”; a condition that tells them apart may be missing. Equal entries are not always repeated. Inconclusive results are not listed. The source holds several records for some structures; these can differ, active in one and inactive in another. Activity calls are given as the source filed them. Unless noted, calls follow the shape of the dose curve; as a rule, active = well fitted curve in the direction sought with a large enough effect in the repeat runs; inconclusive = weak or mixed curves; inactive = no such curve, though single readings can be large; an effect the other way counts as inactive or inconclusive.

Chain of Aromatase (Homo sapiens) (P11511 whole entry, looked up): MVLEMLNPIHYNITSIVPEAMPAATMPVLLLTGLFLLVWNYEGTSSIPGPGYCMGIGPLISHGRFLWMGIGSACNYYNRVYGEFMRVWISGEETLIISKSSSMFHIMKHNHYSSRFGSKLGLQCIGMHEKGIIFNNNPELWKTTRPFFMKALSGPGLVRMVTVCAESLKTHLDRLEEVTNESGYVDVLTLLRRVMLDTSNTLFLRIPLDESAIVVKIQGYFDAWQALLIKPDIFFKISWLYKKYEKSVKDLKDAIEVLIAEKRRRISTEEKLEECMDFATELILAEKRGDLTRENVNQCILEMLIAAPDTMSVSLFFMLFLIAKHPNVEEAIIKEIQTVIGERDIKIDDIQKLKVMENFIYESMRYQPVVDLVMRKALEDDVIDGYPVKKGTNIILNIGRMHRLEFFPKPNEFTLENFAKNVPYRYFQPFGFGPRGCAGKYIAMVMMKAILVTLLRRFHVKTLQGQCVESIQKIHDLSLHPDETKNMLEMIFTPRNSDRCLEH
Chain of Estrogen receptor (Homo sapiens) (P03372 whole entry, looked up): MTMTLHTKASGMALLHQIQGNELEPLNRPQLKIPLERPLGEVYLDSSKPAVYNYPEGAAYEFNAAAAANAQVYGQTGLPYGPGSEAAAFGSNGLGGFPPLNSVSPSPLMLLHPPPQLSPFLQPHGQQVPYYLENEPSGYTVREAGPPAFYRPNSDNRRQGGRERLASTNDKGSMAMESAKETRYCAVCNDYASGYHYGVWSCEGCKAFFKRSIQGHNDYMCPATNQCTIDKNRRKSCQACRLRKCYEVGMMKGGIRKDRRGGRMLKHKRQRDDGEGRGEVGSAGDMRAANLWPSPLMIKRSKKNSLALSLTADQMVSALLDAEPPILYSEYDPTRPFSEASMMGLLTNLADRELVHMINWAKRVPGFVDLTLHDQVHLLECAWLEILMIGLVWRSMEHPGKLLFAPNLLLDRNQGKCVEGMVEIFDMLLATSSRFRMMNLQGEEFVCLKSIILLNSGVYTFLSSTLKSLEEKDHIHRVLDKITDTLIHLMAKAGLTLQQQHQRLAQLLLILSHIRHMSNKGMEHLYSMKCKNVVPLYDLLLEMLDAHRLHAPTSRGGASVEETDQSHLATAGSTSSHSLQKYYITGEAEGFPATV
Chain of Peroxisome proliferator-activated receptor gamma (Homo sapiens) (P37231 whole entry, looked up): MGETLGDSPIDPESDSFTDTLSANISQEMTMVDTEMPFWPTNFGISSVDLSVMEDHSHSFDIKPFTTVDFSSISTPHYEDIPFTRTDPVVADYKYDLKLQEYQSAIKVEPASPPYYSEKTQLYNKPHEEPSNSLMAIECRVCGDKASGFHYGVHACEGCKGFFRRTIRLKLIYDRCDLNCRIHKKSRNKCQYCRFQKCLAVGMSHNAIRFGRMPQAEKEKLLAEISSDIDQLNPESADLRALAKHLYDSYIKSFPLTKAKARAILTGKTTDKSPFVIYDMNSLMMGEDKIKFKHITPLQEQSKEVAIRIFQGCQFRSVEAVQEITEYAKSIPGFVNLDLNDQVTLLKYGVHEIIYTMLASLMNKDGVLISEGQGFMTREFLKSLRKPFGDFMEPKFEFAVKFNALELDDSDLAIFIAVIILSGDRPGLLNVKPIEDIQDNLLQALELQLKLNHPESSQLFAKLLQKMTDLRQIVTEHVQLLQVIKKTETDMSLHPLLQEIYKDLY
Chain of Aryl hydrocarbon receptor (Homo sapiens) (P35869 whole entry, looked up): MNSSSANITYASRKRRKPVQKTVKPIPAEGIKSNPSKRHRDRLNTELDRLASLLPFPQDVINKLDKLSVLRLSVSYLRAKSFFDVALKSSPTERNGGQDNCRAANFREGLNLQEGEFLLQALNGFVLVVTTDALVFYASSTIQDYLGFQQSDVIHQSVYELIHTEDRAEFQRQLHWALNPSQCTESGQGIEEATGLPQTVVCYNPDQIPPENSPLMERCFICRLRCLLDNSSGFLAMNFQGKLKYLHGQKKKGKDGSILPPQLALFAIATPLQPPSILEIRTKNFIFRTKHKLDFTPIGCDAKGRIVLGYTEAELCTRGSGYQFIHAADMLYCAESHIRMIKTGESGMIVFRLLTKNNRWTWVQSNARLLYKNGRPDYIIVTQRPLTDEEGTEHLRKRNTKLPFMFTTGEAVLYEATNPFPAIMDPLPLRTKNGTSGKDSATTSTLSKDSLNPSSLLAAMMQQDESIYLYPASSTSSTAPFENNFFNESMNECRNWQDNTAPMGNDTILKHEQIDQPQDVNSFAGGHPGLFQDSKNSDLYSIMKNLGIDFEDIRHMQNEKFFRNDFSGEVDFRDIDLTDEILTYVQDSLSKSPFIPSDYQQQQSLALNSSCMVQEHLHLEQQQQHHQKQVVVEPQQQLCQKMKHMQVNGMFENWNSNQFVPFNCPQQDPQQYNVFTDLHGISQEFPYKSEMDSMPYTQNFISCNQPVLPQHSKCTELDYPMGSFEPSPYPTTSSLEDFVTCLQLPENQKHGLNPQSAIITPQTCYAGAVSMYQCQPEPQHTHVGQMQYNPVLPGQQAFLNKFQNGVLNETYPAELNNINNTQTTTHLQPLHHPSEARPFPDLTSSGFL

On to `CC(C)OC(=O)C(O)(CC(=O)O)CC(=O)O`, for which the Potency result in test [1], in [2], in test [3], in [4], in [5] and in test [6] was “inactive” throughout. The Potency result (in [7]; in [8]; with Aromatase (Homo sapiens); in test [9]; in test [10]; in [11]) was “inactive” each time. The Potency entry in [12], in [13], in test [14], in test [15] and in [16] was “inactive” each time.
For `O=C1CCc2ccc(OCCCCN3CCN(c4cccc(Cl)c4Cl)CC3)cc2N1`, the Potency in [1] was 11.9 µM (active); in test [2], 11.9 µM (active); in [4], 23.9 µM (active); in [14] it was 15 µM (active); in test [17] it was 16.8 µM (active); in [15], 26.6 µM (active). Also, the Potency entry (with Aromatase (Homo sapiens); in [9]; in test [10]; in test [11]) was “inactive” in each case.
Take `CCCCCCCCCCCCCC[N+](C)(C)Cc1ccccc1`: the Potency is 11.9 µM (active) and 13.9 µM (active) in test [1]; 21.3 µM (active) and 22.2 µM (active) in [4]; 26.6 µM (active) in [7]; 29.8 µM (active) and 13.9 µM (active) with Aromatase (Homo sapiens); “inactive and 24.7 µM (active)” in test [9]; 69.6 µM (active) in [11]. For the same molecule, the Potency was 22.2 µM (active) and 29.8 µM (active) in test [14]; 69.6 µM (active) in test [17]; 44.3 µM (active) and 26.6 µM (active) in [15]. In addition, in test [18], the molecule was classed as inactive. The Potency entry in test [5], in test [8], in test [10] and in [12] was “inactive” throughout.
Consider `CN1CCCCC1CCN1c2ccccc2Sc2ccc(S(C)=O)cc21` (configuration not stated), for which the Potency result in test [1] is “inactive and 13.3 µM (active)”. The molecule was called inactive in [18]. Further, the Potency result in test [3], in [4], in test [5], in [6], in test [7] and in test [8] was “inactive” throughout. The Potency result (with Aromatase (Homo sapiens); in test [9]; in test [10]; in test [11]; in test [12]; in [13]) was “inactive” throughout. Besides, the Potency result in [14], in [19], in test [15] and in test [16] was “inactive” each time.
Take `CC(N=C(NC#N)Nc1ccncc1)C(C)(C)C` (configuration not stated): the Potency entry in [1], in [4], in [8], in test [9], in test [10] and in test [11] was “inactive” throughout. Also, the Potency result in test [14], in test [17] and in test [15] was “inactive” in each case. Moreover, the call in [18] was inactive.
On to `C[C@H]1NCc2cc(-c3ccc4c(=O)c(C(=O)O)cn(C5CC5)c4c3OC(F)F)ccc21`, for which the Potency entry in test [1], in test [3], in [5], in [6], in test [7] and in test [8] was “inactive” each time. Moreover, the Potency result (with Aromatase (Homo sapiens); in [9]; in test [10]; in test [11]; in test [12]; in test [14]) was “inactive” in each case. For the same molecule, the Potency result in test [19] was “inactive”. Also, the outcome in test [18] was inactive.
Regarding `Cc1cc(C(C)(C)C)cc(C)c1CC1=NCCN1`, the Potency entry in test [1], in [3], in [4], in [5], in [6] and in test [7] was “inactive” throughout. For the same molecule, the Potency entry (in test [8]; in the test with Aromatase (Homo sapiens); in test [9]; in test [10]; in test [11]; in test [12]) was “inactive” each time. Also, the Potency result in test [13], in [14], in [19], in test [17], in test [15] and in test [16] was “inactive” in each case. Also, the molecule was called inactive in test [18].
